ALR inh: blocks human ALR sulfhydryl oxidase activity. P55789. purified ALR, DTT oxidation, H2O2 HRP-luminol luminescence. inhibition, % (test concentration not listed). 290,000 compounds, 3.8% hits;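 active = mean replicate inhibition above about 79%, with every replicate also reaching it, limit read from the data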
Target sequence (P55789 whole entry, looked up): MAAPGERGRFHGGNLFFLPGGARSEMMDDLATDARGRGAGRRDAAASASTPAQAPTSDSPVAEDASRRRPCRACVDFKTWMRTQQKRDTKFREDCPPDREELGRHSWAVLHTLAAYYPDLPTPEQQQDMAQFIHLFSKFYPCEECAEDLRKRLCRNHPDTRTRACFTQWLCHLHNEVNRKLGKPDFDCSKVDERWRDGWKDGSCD
CHT allo act: allosteric activators of human choline transporter CHT | Q9GZV3 | CHT-expressing cells, membrane potential dye, choline EC20; hits give high values; LV-AA mutant CHT in HEK293 cells | B-score at 10 µM | 310,000 compounds, 0.49% hits;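 active = initial fluorescence not abnormally high and integrated response B-score, plate-corrected, over 3 SD above library mean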
AI-2 QS modul: Vibrio harveyi AI-2 quorum sensing modulation; Vibrio harveyi JMH597 AI-2 luminescence/OD600 ratio, 9 h; hits give low values; strain lacks LuxN and CqsS sensors; 0 = neutral-control median; activity change, % at 7.5 µM; 300,000 compounds, 0.4% hits; AID 2094; in the data active = activity change below about -75%, passing the limit was not always enough;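 also: luminescence divided by OD600 gain over 9 h not by final OD600 alone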
PREPL inhibitor: inhibitors of human prolyl oligopeptidase-like enzyme PREPL | Q4J6C6 | recombinant PREPL, fluorescence polarization activity-based probe | inhibition, % at 5.96 µM | 320,000 compounds, 0.68% hits; in the data active = inhibition above about 43%;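 also: 0% = enzyme with DMSO and 100% = wells lacking enzyme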
CHT inh: human CHT choline transport inhibition; 310,000 compounds, 0.86% hits; Q9GZV3; CHT-expressing cells, membrane potential dye, choline response; hits give low values; B-score at 10 µM; AID 488975;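 active = B-score over 3 SD under the library average, and starting fluorescence ratio not unusually high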;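 also: choline stimulus applied at its EC90 after an EC20 pre-addition; B-score computed on integrated fluorescence ratio after choline addition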
CHT activ conf: confirmation of human choline transporter (CHT) activators | shares compounds with CHT allo act | activation, % at 10 µM | CHT-expressing cells, membrane potential dye fluorescence (FDSS); % of choline EC20–EC90 response window; HEK293 expressing CHT LV-AA mutant; choline added at its EC20 | 2,500 compounds, 91% hits;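 active = primary screen active, with duplicate mean activation above negative control mean plus 3 SD, cut at about 11% in these data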
HEK293 MP dye: counter-screen for CHT activators: effect in parental HEK293 cells | shares compounds with CHT allo act | membrane potential dye fluorescence (FDSS); measured after EC20 choline addition | ratio readout change at 10 µM, hits read low | 2,500 compounds, 62% hits | AID 623908;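 active = duplicate-averaged ratio beyond 3 SD from buffer wells, up or down, though filed actives are nearly all decreases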
Active calls of the source: *. Only some compounds are listed: those with a hit (about 5% of all), similar ones and a draw of the others.

What do the screens show for `O=[N+]([O-])c1ccc(C[n+]2cc(-c3ccc(Cl)c(Cl)c3)n3c2CCCCC3)cc1`?
CHT allo act: inactive; AI-2 QS modul: 6; PREPL inhibitor: 27; CHT inh: inactive; CHT activ conf: 34*; HEK293 MP dye: -33*

How did Cn1c(N)c(C(=O)COC(=O)c2ccc(Cl)nc2)c(=O)n(C)c1=O do in these assays?
ALR inh: -4; CHT allo act: 7.5*; AI-2 QS modul: 13; PREPL inhibitor: -4; CHT inh: inactive; CHT activ conf: 22*; HEK293 MP dye: -31*

Results for Cn1cc(CN2CCN(Cc3ccccc3)CC2)c(-c2cccc(Cl)c2)n1 ?
ALR inh: -50; CHT allo act: inactive; AI-2 QS modul: 7; PREPL inhibitor: 7; CHT inh: inactive

How did Cc1cnc(C(=O)OCc2nc3ccccc3o2)cn1 do in these assays?
ALR inh: 31; PREPL inhibitor: 5

What do the screens show for `COc1ccc(C(=O)Nc2ncccc2C)cc1S(=O)(=O)N1CCOCC1`?
ALR inh: -3; CHT allo act: inactive; AI-2 QS modul: 24; PREPL inhibitor: 5; CHT inh: inactive

Results for O=[N+]([O-])c1cc(Cl)cc(C2=NCCN2)c1 ?
CHT allo act: inactive; AI-2 QS modul: 39; PREPL inhibitor: 3; CHT inh: inactive; CHT activ conf: 49*; HEK293 MP dye: -55*

Results for Cc1ccccc1C[n+]1cccc2ccccc21 ?
CHT allo act: 7*; AI-2 QS modul: 13; PREPL inhibitor: -3; CHT inh: inactive; CHT activ conf: 52*; HEK293 MP dye: -42*

Results for O=C(NCCO)c1ccc2c3n(nc2c1)-c1ccc(Cl)cc1CO3 ?
ALR inh: -2; CHT allo act: 8.6*; AI-2 QS modul: -2; PREPL inhibitor: 5; CHT inh: inactive; CHT activ conf: 20*; HEK293 MP dye: -23*

How did COC(=O)c1ccc2c(c1)NC1=C(C(=O)CC(C)(C)C1)C(c1ccncc1)N2 (stereo unspecified) do in these assays?
ALR inh: -20; CHT allo act: inactive; AI-2 QS modul: -1; PREPL inhibitor: 12; CHT inh: inactive

Results for O=[N+]([O-])c1ccc(C[n+]2cc(-c3ccccc3)n3c2CCCCC3)cc1 ?
ALR inh: 2; CHT allo act: inactive; AI-2 QS modul: 13; PREPL inhibitor: 19; CHT inh: inactive

How did CCN1CCN(Cc2cc(=O)oc3ccc(C)cc23)CC1 do in these assays?
ALR inh: -4; CHT allo act: inactive; AI-2 QS modul: 17; PREPL inhibitor: -5; CHT inh: inactive; CHT activ conf: 44*; HEK293 MP dye: -46*

Results for CCOC(=O)c1c(C)nc2ccccc2c1-c1ccccc1 ?
ALR inh: -6; CHT allo act: inactive; AI-2 QS modul: 15; PREPL inhibitor: -12; CHT inh: inactive; CHT activ conf: 16*; HEK293 MP dye: inactive

How did Cc1cc(N2CCC(C)CC2)nc2cccc(O)c12 do in these assays?
ALR inh: 46; CHT allo act: 6.8*; AI-2 QS modul: 24; PREPL inhibitor: -5; CHT inh: inactive; CHT activ conf: 18*; HEK293 MP dye: -54*

Results for Cc1cc(NCCCN2CCOCC2)n2nc(C)c(-c3ccccc3)c2n1 ?
CHT allo act: 9.7*; AI-2 QS modul: 4; PREPL inhibitor: -2; CHT inh: inactive; CHT activ conf: 45*; HEK293 MP dye: -57*

What do the screens show for `CC[n+]1c(C)sc2cc(OC)ccc21`?
ALR inh: 47; CHT allo act: inactive; AI-2 QS modul: 28; PREPL inhibitor: 16; CHT inh: inactive; CHT activ conf: 29*; HEK293 MP dye: -62*

How did Cc1nc2c3cc(Cl)ccc3n(CCN3CCOCC3)c2s1 do in these assays?
ALR inh: 12; CHT allo act: inactive; AI-2 QS modul: -3; PREPL inhibitor: 2; CHT inh: inactive; CHT activ conf: 15*; HEK293 MP dye: inactive

Results for O=C(COC(=O)COc1ccc(Br)cc1)Nc1ccc2c(c1)OCCO2 ?
ALR inh: -1; PREPL inhibitor: 6

What do the screens show for `O=C(Nn1c(Cc2cccs2)nc2ccccc2c1=O)c1ccc(F)c(F)c1`?
ALR inh: -23; CHT allo act: inactive; AI-2 QS modul: 21; PREPL inhibitor: -2; CHT inh: inactive

What do the screens show for `COc1cc(CNCc2ccccn2)ccc1OCc1ccc(Cl)cc1Cl`?
ALR inh: -15; CHT allo act: inactive; AI-2 QS modul: 42; PREPL inhibitor: 39; CHT inh: inactive

Results for CN(C)CCNc1nc2c(c(=O)[nH]c(=O)n2C)n1CC(O)COc1ccc(Cl)cc1Cl (stereo unspecified) ?
ALR inh: 8; CHT allo act: 8.9*; AI-2 QS modul: 33; PREPL inhibitor: 39; CHT inh: inactive; CHT activ conf: 51*; HEK293 MP dye: -45*

Results for CC(C)=CC(=O)OCC(=O)Nc1cc(C)cc(C)c1 ?
ALR inh: -8; CHT allo act: inactive; AI-2 QS modul: -11; PREPL inhibitor: 16; CHT inh: inactive

Results for Cc1ccc(N=C2NC(=O)CS2)cc1 ?
ALR inh: -2; CHT allo act: inactive; AI-2 QS modul: 2; PREPL inhibitor: -3; CHT inh: inactive

How did CC[C@@H]1CCCCc2ccccc2[C@@H](C(=O)C[C@@H](O)CC(C)=O)OC1=O do in these assays?
PREPL inhibitor: 3

What do the screens show for `Cc1ccccc1OCc1csc(N)n1`?
ALR inh: 4; CHT allo act: inactive; AI-2 QS modul: 17; PREPL inhibitor: 6; CHT inh: inactive

How did Cn1c(=O)c(=O)n(C)c2cc(N3CCCC3)c(NS(=O)(=O)c3ccc(Cl)cc3)cc21 do in these assays?
ALR inh: 12; CHT allo act: 6.6*; AI-2 QS modul: 15; PREPL inhibitor: 22; CHT inh: inactive; CHT activ conf: 55*; HEK293 MP dye: -55*

Results for CC(OC(=O)c1ccc(Cl)nc1)C(=O)NCc1ccc2c(c1)OCO2 (stereo unspecified) ?
ALR inh: 4; CHT allo act: inactive; AI-2 QS modul: -9; PREPL inhibitor: -17; CHT inh: inactive

What do the screens show for `CCCCCOc1ccc(C(=O)CCC(=O)NC(C)c2ccc(S(N)(=O)=O)cc2)cc1` (stereo unspecified)?
ALR inh: -5; PREPL inhibitor: 2
